Experimental data from PubChem BioAssay AID651551 (Sanford-Burnham Center for Chemical Genomics, 2012).

molecular target: PEG-3 (UniProt Q6IN02); test: GAPDH versus PEG-3 reporter suppression – cell-based, luminescence, counter-screen for PEG-3 promoter inhibitor project, SAR follow-up (AID 651551); conditions: HeLa PEG-Prom / GAPDH luciferase reporter, 6 or 24 h, run 2, 24 h; at 99 µM (top of the series)

Point of comparison: `COCCCNC(=O)c1ccc(Cn2c(=O)c3ccccc3n(Cc3ccccc3C#N)c2=O)cc1`, inhibition % (higher = more inhibition) 54.9%. Against it:
- O=C(Nc1nc(-c2ccccc2)cs1)c1nn(-c2ccccc2)c(=O)c2ccccc12 — lower, 21.2%
- COc1ccc(-n2nc(C(=O)NCC(=O)Nc3cc(OC)c(OC)c(OC)c3)c3ccccc3c2=O)cc1OC — lower, 40.8%
- CCCn1nc(C(=O)Nc2nc(-c3ccncc3)cs2)c2ccccc2c1=O — lower, 40.8%
- O=C(Nc1nc2ccccc2s1)c1nn(-c2ccccc2)c(=O)c2ccccc12 — lower, -4.01%
- Cc1ccc(Cl)cc1Nc1nc(-c2sc(NC(=O)c3ccco3)nc2C)cs1 — lower, 1.6%
- CCCn1nc(C(=O)Nc2nc3ccccc3s2)c2ccccc2c1=O — lower, 18.4%
- COc1ccccc1Nc1nc(-c2sc(NC(=O)c3ccco3)nc2C)cs1 — lower, 10%
- O=C(Nc1nccs1)c1nn(-c2ccccc2)c(=O)c2ccccc12 — lower, 49.2%
- Cc1cc(NC(=O)c2ccccc2C)n(-c2nc3ccccc3[nH]2)n1 — lower, 11.5%
- Cc1cc(NC(=O)c2ccccc2)n(-c2nc3ccccc3[nH]2)n1 — lower, -13.6%
- Cc1cc(NC(=O)c2ccccc2C(F)(F)F)n(-c2nc3ccccc3[nH]2)n1 — higher, 91.9%
- COc1ccc(-n2nc(C(=O)NCC(=O)Nc3cccc(OC)c3)c3ccccc3c2=O)cc1 — lower, 21.2%
- COc1ccc(Cl)cc1Nc1nc(-c2sc(NC(=O)c3ccccc3)nc2C)cs1 — higher, 76.3%
- Cc1cc(NC(=O)c2cccc(C)c2C)n(-c2nc3ccccc3[nH]2)n1 — lower, 24%
- CCCn1nc(C(=O)Nc2nc(-c3ccccn3)cs2)c2ccccc2c1=O — lower, 44.6%
- Cc1nc(NC(=O)c2ccccc2)sc1-c1csc(Nc2ccccc2)n1 — higher, 63.3%
- CCn1cc(C(=O)NCc2ccco2)c(=O)c2cc(S(=O)(=O)N3CCCC3)ccc21 — lower, 24%
- Cc1cc(NC(=O)c2ccccc2)n(-c2nc3ccccc3n2C)n1 — lower, 12.8%
- CCn1nc(C(=O)Nc2nc(-c3ccccn3)cs2)c2ccccc2c1=O — lower, 53.3%
- Cc1nc(NC(=O)c2ccccc2)sc1-c1csc(Nc2ccccc2Cl)n1 — lower, -54.5%
- Cc1nc(NC(=O)c2ccccc2)sc1-c1csc(Nc2cccc(Cl)c2C)n1 — lower, -15.2%
- COc1ccc(-n2nc(C(=O)NCC(=O)Nc3ccc(OC)c(OC)c3)c3ccccc3c2=O)cc1 — lower, 35.2%
